# Experimental data as given in PubChem BioAssay (EPA / NIEHS).
# Where “and” joins values, the source holds several entries; their conditions need not be identical. Equal entries are not always repeated. A structure can be active in one record and inactive in another. Calls of active or inactive are those of the source. How the source made its calls: active means hit-call score of the fitted dose curve at least 0.9, where 1 is the maximum; inactive means score below 0.9.
# How the values were obtained:
# [1] = ATG_CRE_CIS: Attagene CIS-FACTORIAL HepG2 Assay for human cAMP Responsive Element (CRE) binding protein 3 (AID 2282926); details: HepG2 CRE cis-reporter, Attagene multiplexed mRNA; actives raise or lower the signal
# Outline: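 Multiplexed transcription-unit reporters transfected into HepG2; 24 h dosing; RT-PCR/capillary electrophoresis fluorescence read-out; bidirectional fit vs DMSO.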
# [2] = molecular target: CCAAT/enhancer-binding protein beta (Homo sapiens) (UniProt P17676); test: ATG_C_EBP_CIS: Attagene CIS-FACTORIAL HepG2 Assay for human CCAAT/Enhancer Binding Protein (C/EBP) beta (AID 2282927); details: HepG2 Attagene cis-factorial transcription factor reporter; actives raise or lower the signal
# Sequence of CCAAT/enhancer-binding protein beta (Homo sapiens) (P17676 whole entry, looked up): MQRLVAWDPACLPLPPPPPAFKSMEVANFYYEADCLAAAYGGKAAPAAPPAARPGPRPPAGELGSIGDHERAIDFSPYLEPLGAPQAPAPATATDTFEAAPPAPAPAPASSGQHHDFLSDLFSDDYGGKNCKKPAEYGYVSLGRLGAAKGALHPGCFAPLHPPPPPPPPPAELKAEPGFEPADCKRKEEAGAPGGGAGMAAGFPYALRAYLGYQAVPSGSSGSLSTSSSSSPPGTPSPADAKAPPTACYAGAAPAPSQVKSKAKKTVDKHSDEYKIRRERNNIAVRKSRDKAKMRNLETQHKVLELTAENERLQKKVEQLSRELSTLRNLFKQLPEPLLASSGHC
# Outline: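 Transiently transfected HepG2 (MRTU library, endogenous TF-driven promoters); 24 h dosing; total RNA → oligo(dT) RT → PCR → 6-FAM primer extension → HpaI digest → CE; fit bidirectionally vs DMSO.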
# [3] = ATG_CMV_CIS: Attagene CIS-FACTORIAL HepG2 Assay for human CMV (Internal Marker) (AID 2282928); details: HepG2 CMV promoter reporter, transcription factor profiling; actives raise or lower the signal;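 further: endpoint acts as a background internal control marker rather than a target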
# Outline: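 Cell system: HepG2, transiently transfected multiple reporter units under cis promoters. Exposure: 24 h. Detection: RT-PCR, FAM labeling, HpaI digestion, capillary electrophoresis. Analysis: bidirectional, DMSO baseline.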
# [4] = ATG_DR4_LXR_CIS: Attagene CIS-FACTORIAL HepG2 Assay for human Liver X Receptor (LXR), DR4 submotif (AID 2282929); details: HepG2 Attagene DR4 cis-reporter, mRNA transcription; actives raise or lower the signal
# Outline: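 Measures endogenous transcription factor activity via a DR4-driven reporter transcript in human HepG2 cells. Compounds incubated 24 h; mRNA quantified by RT-PCR and capillary electrophoresis, analysed as gain or loss of signal versus DMSO.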
# [5] = molecular target: Aryl hydrocarbon receptor (Homo sapiens) (UniProt P35869); test: ATG_Ahr_CIS: Attagene CIS-FACTORIAL HepG2 Assay for human Aryl Hydrocarbon Receptor (Ahr) (AID 2282930); details: HepG2 AhR cis-factorial reporter transcription; actives raise or lower the signal
# Sequence of Aryl hydrocarbon receptor (Homo sapiens) (P35869 whole entry, looked up): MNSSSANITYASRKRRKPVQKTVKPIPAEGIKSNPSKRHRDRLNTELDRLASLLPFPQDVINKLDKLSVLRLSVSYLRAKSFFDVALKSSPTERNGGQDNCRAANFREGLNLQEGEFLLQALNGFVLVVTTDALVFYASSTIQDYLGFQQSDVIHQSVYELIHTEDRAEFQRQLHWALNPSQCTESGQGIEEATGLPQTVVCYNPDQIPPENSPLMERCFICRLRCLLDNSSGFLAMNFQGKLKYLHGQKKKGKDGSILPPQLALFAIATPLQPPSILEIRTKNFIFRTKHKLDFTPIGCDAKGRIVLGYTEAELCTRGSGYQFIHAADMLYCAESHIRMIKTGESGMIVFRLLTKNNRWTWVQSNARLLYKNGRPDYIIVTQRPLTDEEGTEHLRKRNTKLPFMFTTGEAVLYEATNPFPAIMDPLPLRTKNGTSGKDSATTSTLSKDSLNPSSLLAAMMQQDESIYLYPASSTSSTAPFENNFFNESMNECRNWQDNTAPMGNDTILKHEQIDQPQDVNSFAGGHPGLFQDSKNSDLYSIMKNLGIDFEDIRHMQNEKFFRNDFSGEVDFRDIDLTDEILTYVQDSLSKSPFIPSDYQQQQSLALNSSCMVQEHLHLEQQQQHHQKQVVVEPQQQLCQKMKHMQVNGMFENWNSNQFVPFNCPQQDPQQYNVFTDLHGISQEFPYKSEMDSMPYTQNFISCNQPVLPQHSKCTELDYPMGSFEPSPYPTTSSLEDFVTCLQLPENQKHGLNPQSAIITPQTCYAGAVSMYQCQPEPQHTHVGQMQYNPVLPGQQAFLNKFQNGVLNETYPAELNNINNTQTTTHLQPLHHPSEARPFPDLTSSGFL
# Outline: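 Read-out: reporter mRNA quantified by RT-PCR with fluorescent primer extension and capillary electrophoresis. Human HepG2 liver cells carried transfected cis-promoter reporter units and were exposed to chemical for 24 h; gain or loss fitted relative to DMSO.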
# [6] = ATG_AP_1_CIS: Attagene CIS-FACTORIAL HepG2 Assay for human Activator Protein 1 (AP-1) (AID 2282931); details: HepG2 Attagene cis-factorial AP-1 reporter mRNA; actives raise or lower the signal
# Outline: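 Bidirectional concentration-response fitting against DMSO controls. Underlying signal: reporter mRNA from cis-promoter constructs in transiently transfected HepG2, measured after 24 h by RT-PCR and capillary electrophoresis.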
# [7] = ATG_AP_2_CIS: Attagene CIS-FACTORIAL HepG2 Assay for human Activator Protein 2 (AP-2) (AID 2282932); details: HepG2 AP-2 cis-reporter, Attagene transcription factor profiling; actives raise or lower the signal
# Outline: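 Multiplexed mRNA reporter assay in HepG2: cis-regulated units report endogenous factor activity after 24 h treatment. Fluorescence from capillary electrophoresis of RT-PCR products gives the signal, with DMSO as baseline.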
# [8] = ATG_BRE_CIS: Attagene CIS-FACTORIAL HepG2 Assay for human Bone Morphogenetic Protein (BMP) Response Element (BRE) (AID 2282933); details: HepG2 BMP response element reporter, Attagene transcription factor profiling; actives raise or lower the signal
# Outline: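 Read-out: reporter mRNA induction quantified by RT-PCR and capillary electrophoresis after 24 h chemical exposure of transfected HepG2 cells. Endogenous factor activity on the BMP response element; gain or loss fitted against DMSO baseline.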
# [9] = APR_HepG2_NuclearSize_72hr: Apredica 72-hour HepG2 Assay for Nuclear Size (AID 2282925); details: high-content imaging, actives raise or lower the signal
# Outline: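 HepG2 cells dosed 72 h at 0.39–200 uM (10 concentrations, duplicate) in 0.5% v/v DMSO final. Fixed, Hoechst 33342-stained nuclei imaged; nuclear diameter measured by automated image analysis. Bidirectional fit versus DMSO.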
# [10] = molecular target: Retinoic acid receptor alpha (Homo sapiens) (UniProt P10276); test: ATG_DR5_RAR_CIS: Attagene CIS-FACTORIAL HepG2 Assay for human Retinoic Acid Receptor Alpha (RARE), DR5 submotif (AID 2282934); details: HepG2 Attagene cis-factorial RARE DR5 reporter, mRNA; actives raise or lower the signal;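 on AC50: reporter responds to endogenous RAR alpha beta and gamma in HepG2 not RARA alone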
# Sequence of Retinoic acid receptor alpha (Homo sapiens) (P10276 whole entry, looked up): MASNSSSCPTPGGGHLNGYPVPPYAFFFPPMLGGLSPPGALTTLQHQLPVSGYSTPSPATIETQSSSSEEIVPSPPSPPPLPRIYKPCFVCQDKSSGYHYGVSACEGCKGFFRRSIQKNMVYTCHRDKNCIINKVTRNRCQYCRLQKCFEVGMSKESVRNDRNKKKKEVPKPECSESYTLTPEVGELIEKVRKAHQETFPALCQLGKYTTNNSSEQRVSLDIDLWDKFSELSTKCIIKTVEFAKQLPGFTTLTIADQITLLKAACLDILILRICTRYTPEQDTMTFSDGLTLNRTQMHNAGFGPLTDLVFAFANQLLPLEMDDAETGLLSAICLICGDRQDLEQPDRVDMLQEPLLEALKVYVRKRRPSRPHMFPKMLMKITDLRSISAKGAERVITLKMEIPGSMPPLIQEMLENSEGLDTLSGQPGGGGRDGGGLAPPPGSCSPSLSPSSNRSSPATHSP
# Outline: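 Read-out: DR5-driven reporter transcript measured by RT-PCR, 6-FAM primer extension, HpaI digest and capillary electrophoresis. Human HepG2 liver cells carry transiently transfected cis-element reporter constructs; dosing lasts 24 h. Gain or loss of signal fitted against DMSO baseline.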
compound,measurement,setting,value
CCCC[N+](C)(CCCC)CCCC,outcome,[1],inactive
same,outcome,[2],inactive
same,outcome,[3],inactive
same,outcome,[4],inactive
same,outcome,[5],inactive
same,outcome,[6],inactive
same,outcome,[7],inactive
C=CC(O)CCCCC (stereo not given),outcome,[1],inactive
same,outcome,[2],inactive
same,outcome,[3],inactive
same,AC50,[4],37.3 µM (active)
same,outcome,[5],inactive
same,outcome,[6],inactive
same,outcome,[7],inactive
COc1ccc(N)c(C)c1,outcome,[1],inactive
same,outcome,[2],inactive
same,outcome,[3],inactive
same,outcome,[4],inactive
same,outcome,[5],inactive
same,AC50,[6],70 µM (active)
same,outcome,[7],inactive
CC(C)CCOC(=O)CC(C)C,outcome,[1],inactive
same,outcome,[2],inactive
same,outcome,[3],inactive
same,outcome,[4],inactive
same,outcome,[5],inactive
same,outcome,[6],inactive
same,outcome,[7],inactive
same,outcome,[8],inactive
NC(=O)c1cnccn1,outcome,[1],inactive
same,outcome,[2],inactive
same,outcome,[3],inactive
same,outcome,[4],inactive
same,outcome,[5],inactive
same,outcome,[6],inactive
same,outcome,[7],inactive
C=CC(=O)OCCCCCC,outcome,[1],inactive
same,outcome,[2],inactive
same,outcome,[3],inactive
same,outcome,[4],inactive
same,outcome,[5],inactive
same,outcome,[6],inactive
same,outcome,[7],inactive
same,outcome,[8],inactive
COc1ccccc1O,outcome,[1],inactive
same,outcome,[2],inactive
same,outcome,[3],inactive
same,outcome,[4],inactive
same,outcome,[5],inactive
same,outcome,[6],inactive
same,outcome,[7],inactive
same,outcome,[8],inactive
COc1cc(OC)c2ccc(=O)oc2c1,outcome,[1],inactive
same,outcome,[2],inactive
same,outcome,[3],inactive
same,AC50,[4],2.81 µM (active)
same,outcome,[5],inactive
same,outcome,[6],inactive
same,outcome,[7],inactive
same,outcome,[8],inactive
CCOc1ccc(NC(C)=O)cc1,outcome,[1],inactive
same,outcome,[2],inactive
same,outcome,[3],inactive
same,outcome,[4],inactive
same,outcome,[5],inactive
same,outcome,[6],inactive
same,outcome,[7],inactive
CC(C)C(=O)OCC=Cc1ccccc1,outcome,[1],inactive
same,outcome,[2],inactive
same,outcome,[3],inactive
same,outcome,[4],inactive
same,outcome,[5],inactive
same,outcome,[6],inactive
same,outcome,[7],inactive
C#C[C@]1(O)CC[C@H]2[C@@H]3CCc4cc(O)ccc4[C@H]3CC[C@@]21C,outcome,[9],inactive
same,AC50,[1],66.9 µM (active) and 26.4 µM (active) and 37 µM (active)
same,outcome,[1],inactive
same,AC50,[3],26.4 µM (active) and 26 µM (active) and 26.2 µM (active)
same,outcome,[3],inactive
same,AC50,[5],19.8 µM (active) and 9.23 µM (active)
same,outcome,[5],inactive
same,AC50,[7],167 µM (active) and 46.7 µM (active)
same,outcome,[7],inactive
same,AC50,[8],75.6 µM (active) and 48.6 µM (active)
same,outcome,[8],inactive
same,AC50,[10],61 µM (active) and 81.7 µM (active) and 24.8 µM (active)
same,outcome,[10],inactive
CC(CO)c1ccccc1 (stereo not given),outcome,[1],inactive
same,outcome,[2],inactive
same,outcome,[3],inactive
same,outcome,[4],inactive
same,outcome,[5],inactive
same,outcome,[6],inactive
same,outcome,[7],inactive
CCCCOCC(C)OCC(C)O (stereo not given),outcome,[1],inactive
same,outcome,[2],inactive
same,outcome,[3],inactive
same,outcome,[4],inactive
same,outcome,[5],inactive
same,outcome,[6],inactive
same,outcome,[7],inactive
C=C(C)C(=O)OCCOCCOC(=O)C(=C)C,outcome,[1],inactive
same,outcome,[2],inactive
same,outcome,[3],inactive
same,outcome,[4],inactive
same,outcome,[5],inactive
same,outcome,[6],inactive
same,outcome,[7],inactive
CC1=CC[C@@H](C(C)(C)O)CC1,outcome,[1],inactive
same,outcome,[2],inactive
same,outcome,[3],inactive
same,outcome,[4],inactive
same,outcome,[5],inactive
same,outcome,[6],inactive
same,outcome,[7],inactive
same,outcome,[8],inactive
C[C@]12CC[C@@H]3c4ccc(O)cc4CC[C@H]3[C@@H]1CC[C@@H]2O,outcome,[9],inactive
same,outcome,[1],inactive
same,AC50,[3],19.5 µM (active) [middle of 4 runs]
same,outcome,[3],inactive
same,outcome,[4],inactive
same,AC50,[5],27.7 µM (active) and 62.5 µM (active)
same,outcome,[5],inactive
same,outcome,[6],inactive
same,AC50,[7],65.8 µM (active)
same,outcome,[7],inactive
same,outcome,[8],inactive
same,outcome,[10],inactive
Cc1cc(O)c(C)c(C)c1O,outcome,[1],inactive
same,outcome,[2],inactive
same,AC50,[3],18.5 µM (active)
same,outcome,[4],inactive
same,AC50,[5],17.8 µM (active)
same,outcome,[6],inactive
same,outcome,[7],inactive
CCCC1CCC(=O)CC1,outcome,[1],inactive
same,outcome,[2],inactive
same,outcome,[3],inactive
same,outcome,[4],inactive
same,AC50,[5],44.4 µM (active)
same,outcome,[6],inactive
same,outcome,[7],inactive
same,outcome,[8],inactive
CCOCC(C)O (stereo not given),outcome,[1],inactive
same,outcome,[2],inactive
same,outcome,[3],inactive
same,outcome,[4],inactive
same,outcome,[5],inactive
same,outcome,[6],inactive
same,outcome,[7],inactive
same,outcome,[8],inactive
CC/C=C\CCCCO,outcome,[1],inactive
same,outcome,[2],inactive
same,outcome,[3],inactive
same,outcome,[4],inactive
same,outcome,[5],inactive
same,outcome,[6],inactive
same,outcome,[7],inactive
CC(=O)c1ccc(C)cc1,outcome,[1],inactive
same,outcome,[2],inactive
same,outcome,[3],inactive
same,outcome,[4],inactive
same,outcome,[5],inactive
same,outcome,[6],inactive
same,outcome,[7],inactive
same,outcome,[8],inactive
CCCCCCCCCOS(=O)(=O)O,outcome,[1],inactive
same,outcome,[2],inactive
same,outcome,[3],inactive
same,AC50,[4],78.7 µM (active)
same,outcome,[5],inactive
same,outcome,[6],inactive
same,outcome,[7],inactive
CCCCCC(=O)O[C@]1(C(C)=O)CC[C@H]2[C@@H]3CCC4=CC(=O)CC[C@]4(C)[C@H]3CC[C@@]21C,AC50,[1],6.58 µM (active)
same,AC50,[2],8.6 µM (active)
same,outcome,[3],inactive
same,outcome,[4],inactive
same,outcome,[5],inactive
same,AC50,[6],36.5 µM (active)
same,outcome,[7],inactive
CC=CC(=O)C1=C(C)C=CCC1(C)C,outcome,[1],inactive
same,outcome,[2],inactive
same,outcome,[3],inactive
same,outcome,[4],inactive
same,outcome,[5],inactive
same,outcome,[6],inactive
same,outcome,[7],inactive
CCCOC(=O)CC,outcome,[1],inactive
same,outcome,[2],inactive
same,outcome,[3],inactive
same,outcome,[4],inactive
same,outcome,[5],inactive
same,outcome,[6],inactive
same,outcome,[7],inactive
same,outcome,[8],inactive
CC/C(=C(\c1ccccc1)c1ccc(OCCN(C)C)cc1)c1ccccc1,AC50,[9],119 µM (active)
same,outcome,[9],inactive
same,outcome,[1],inactive
same,outcome,[2],inactive
same,outcome,[3],inactive
same,outcome,[5],inactive
same,outcome,[6],inactive
same,outcome,[7],inactive
same,outcome,[8],inactive
same,outcome,[10],inactive
CC1(C)[C@H](C=C(Cl)Cl)[C@H]1C(=O)OCc1cccc(Oc2ccccc2)c1,outcome,[1],inactive
same,outcome,[2],inactive
same,outcome,[3],inactive
same,outcome,[4],inactive
same,outcome,[5],inactive
same,outcome,[6],inactive
same,outcome,[7],inactive
same,outcome,[8],inactive
CCOC(=O)COC(=O)c1ccccc1C(=O)OCC,outcome,[1],inactive
same,outcome,[2],inactive
same,outcome,[3],inactive
same,outcome,[4],inactive
same,outcome,[5],inactive
same,outcome,[6],inactive
same,outcome,[7],inactive
same,outcome,[8],inactive
O=C(c1ccc(OCCN2CCCCC2)cc1)c1c(-c2ccc(O)cc2)sc2cc(O)ccc12,outcome,[9],inactive
same,AC50,[1],11.1 µM (active) and 14.7 µM (active)
same,outcome,[1],inactive
same,AC50,[2],15.2 µM (active)
same,outcome,[2],inactive
same,AC50,[3],14.8 µM (active) and 7.91 µM (active)
same,outcome,[3],inactive
same,AC50,[4],20.3 µM (active) and 19.9 µM (active)
same,outcome,[4],inactive
same,AC50,[5],19.3 µM (active)
same,outcome,[5],inactive
same,AC50,[7],11.1 µM (active) and 15.4 µM (active)
same,outcome,[7],inactive
same,outcome,[8],inactive
